Consider 20 compounds from PubChem BioAssay.

Molecules are shown by their SMILES. Unmarked numbers belong to inactive results. For some of these results: Entries with a potency or affinity are not part of this list. Activity calls are given as the source filed them. Unless noted, no rule for the calls is given here.

The term inhibition denotes the drop in the measured response relative to a control, in per cent.

A short description of test [1]: antimalarial activity against Dd2 strain (AID 2302;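 active = growth inhibition above 50% at the single 2 µM test dose, taken to imply half-maximal potency below 2 µM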;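 also: 0% = DMSO untreated growth and 100% = chloroquine plus artemisinin killed control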). The following applies: P. falciparum Dd2 in RBCs, LDH growth readout, 72 h; at 2 µM; active compounds read high.
Test [2] can be described thus: human hepatoma cell viability loss – ATP luminescence, cytotoxicity control for P. falciparum antimalarial project, primary screen (AID 2303;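 active = inhibition above 50%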;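 also: 0% = DMSO wells and 100% = digitonin-killed cells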). The following applies: HepG2 viability, 24-48 h, at 10 µM, active compounds read high.
Test [3] concerns the target L-lactate dehydrogenase (Plasmodium falciparum (isolate CDC / Honduras)) (UniProt Q27743). The test is described as follows: PfLDH activity inhibition – cell lysate, 3D7 strain, counter-screen for P. falciparum growth inhibition project (AID 2304).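 Also: 0% = vehicle and 100% = reference inhibitor.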 The following applies: P. falciparum 3D7 crude extract, LDH APAD/NBT absorbance; at 2 µM; active compounds read high. (In general: Counterscreens check selectivity or assay interference.)

Test [4] can be described thus: inhibition of 3D7 malaria parasite growth – strain 3D7 (AID 2306).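 Also: 0% = DMSO wells and 100% = chloroquine plus artemisinin control wells.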 The following applies: P. falciparum 3D7 erythrocytic growth, LDH absorbance, 72 h; at 2 µM; active compounds read high.
Test [5] has as its target Calcium-dependent protein kinase 1 (Plasmodium falciparum (isolate 3D7)) (UniProt P62344). Kind of test: PfCDPK1 kinase inhibitors, biochemical, TCAMS library (AID 1159585; cut-off not given, nearly all actives have IC50 up to about 0.98 µM;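 also: inhibitors leave more ATP so luminescence rises with inhibition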). The following applies: recombinant PfCDPK1, Kinase-Glo ATP depletion luminescence.
The target of test [6] is Plasmodium falciparum protein kinase 6 (PK6, PF3D7_1337100) (UniProt Q8IDW1). The test is described as follows: PfPK6 kinase inhibitors, biochemical, TCAMS library (AID 1159586). The following applies: recombinant PfPK6, Kinase-Glo ATP depletion luminescence. A general note: In Kinase-Glo more light means more ATP remaining.
Chain of Plasmodium falciparum protein kinase 6 (PK6, PF3D7_1337100) (Q8IDW1 1-305): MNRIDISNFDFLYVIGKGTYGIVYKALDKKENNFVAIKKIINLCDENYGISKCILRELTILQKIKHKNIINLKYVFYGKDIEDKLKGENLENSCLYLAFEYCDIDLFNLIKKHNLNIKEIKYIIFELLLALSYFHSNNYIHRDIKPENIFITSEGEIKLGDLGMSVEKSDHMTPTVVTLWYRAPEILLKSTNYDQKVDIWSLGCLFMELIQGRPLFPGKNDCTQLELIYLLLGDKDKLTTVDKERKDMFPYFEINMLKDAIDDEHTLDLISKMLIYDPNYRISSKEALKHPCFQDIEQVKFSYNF
Test [7] has as its target Protein kinase 7 (PK7), Plasmodium falciparum 3D7 (PF3D7_0213400) (UniProt Q7YTF7). The test is described as follows: inhibition of Plasmodium PK7 catalytic activity – biochemical, TCAMS antimalarial set, Kinase-Glo luminescence (AID 1159587). The following applies: recombinant PfPK7, Kinase-Glo ATP depletion luminescence.
Test [8] deals with Calcium-dependent protein kinase 4 (Plasmodium falciparum (isolate 3D7)) (UniProt Q8IBS5). The test is described as follows: PfCDPK4 kinase inhibitors, biochemical, TCAMS library (AID 1159588; cut-off not given, nearly all actives have IC50 up to about 0.91 µM). The following applies: recombinant PfCDPK4, Kinase-Glo ATP depletion luminescence.
Chain of Calcium-dependent protein kinase 4 (Plasmodium falciparum (isolate 3D7)) (Q8IBS5 whole entry, looked up): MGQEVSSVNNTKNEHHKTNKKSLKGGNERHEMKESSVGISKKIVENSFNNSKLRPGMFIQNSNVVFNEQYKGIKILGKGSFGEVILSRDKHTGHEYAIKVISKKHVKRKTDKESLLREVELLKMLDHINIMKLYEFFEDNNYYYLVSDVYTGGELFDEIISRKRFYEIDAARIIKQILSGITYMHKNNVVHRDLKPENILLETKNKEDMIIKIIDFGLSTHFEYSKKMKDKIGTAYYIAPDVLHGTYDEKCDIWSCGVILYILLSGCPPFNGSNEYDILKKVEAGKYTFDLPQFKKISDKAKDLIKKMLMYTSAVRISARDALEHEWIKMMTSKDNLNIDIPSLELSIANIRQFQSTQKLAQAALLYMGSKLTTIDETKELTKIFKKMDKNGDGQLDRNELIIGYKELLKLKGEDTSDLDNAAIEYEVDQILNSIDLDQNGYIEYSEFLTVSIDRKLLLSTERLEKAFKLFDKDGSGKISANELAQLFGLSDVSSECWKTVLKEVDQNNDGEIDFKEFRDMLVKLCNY

Chain of Protein kinase 7 (PK7), Plasmodium falciparum 3D7 (PF3D7_0213400) (Q7YTF7 1-343): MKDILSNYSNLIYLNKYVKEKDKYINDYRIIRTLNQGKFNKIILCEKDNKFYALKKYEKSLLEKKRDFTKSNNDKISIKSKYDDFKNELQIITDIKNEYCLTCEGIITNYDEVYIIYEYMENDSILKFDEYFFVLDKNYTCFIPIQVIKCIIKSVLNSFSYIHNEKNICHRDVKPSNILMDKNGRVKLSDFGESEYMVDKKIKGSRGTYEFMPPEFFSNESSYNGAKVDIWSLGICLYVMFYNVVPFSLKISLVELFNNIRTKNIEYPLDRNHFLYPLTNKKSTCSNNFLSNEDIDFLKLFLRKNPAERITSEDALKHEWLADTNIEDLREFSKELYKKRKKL
Chain of L-lactate dehydrogenase (Plasmodium falciparum (isolate CDC / Honduras)) (Q27743 whole entry, looked up): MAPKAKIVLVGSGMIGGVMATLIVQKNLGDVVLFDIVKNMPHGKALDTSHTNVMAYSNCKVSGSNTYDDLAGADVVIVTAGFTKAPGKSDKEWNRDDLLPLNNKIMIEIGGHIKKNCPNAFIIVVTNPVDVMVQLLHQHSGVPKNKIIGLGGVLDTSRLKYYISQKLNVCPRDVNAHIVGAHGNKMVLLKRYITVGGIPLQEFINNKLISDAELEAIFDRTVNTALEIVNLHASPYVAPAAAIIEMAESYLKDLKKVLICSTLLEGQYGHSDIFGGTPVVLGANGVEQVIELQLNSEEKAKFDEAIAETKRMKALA
Chain of Calcium-dependent protein kinase 1 (Plasmodium falciparum (isolate 3D7)) (P62344 whole entry, looked up): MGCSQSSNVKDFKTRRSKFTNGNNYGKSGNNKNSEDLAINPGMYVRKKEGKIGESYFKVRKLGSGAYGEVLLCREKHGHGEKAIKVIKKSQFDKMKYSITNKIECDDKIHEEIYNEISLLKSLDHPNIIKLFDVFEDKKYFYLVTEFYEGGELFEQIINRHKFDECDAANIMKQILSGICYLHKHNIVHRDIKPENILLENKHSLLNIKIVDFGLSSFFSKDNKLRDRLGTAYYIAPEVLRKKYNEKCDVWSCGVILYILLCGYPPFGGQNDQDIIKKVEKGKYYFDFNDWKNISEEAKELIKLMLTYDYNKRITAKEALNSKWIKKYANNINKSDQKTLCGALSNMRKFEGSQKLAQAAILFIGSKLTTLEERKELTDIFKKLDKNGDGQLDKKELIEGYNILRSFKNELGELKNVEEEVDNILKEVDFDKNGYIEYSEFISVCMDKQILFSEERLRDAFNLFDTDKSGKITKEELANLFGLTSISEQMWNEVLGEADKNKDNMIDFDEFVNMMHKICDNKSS

In the case of `Cn1cc(CN2CCCC(COC(c3ccc(F)cc3)c3ccc(F)cc3)C2)cn1` (stereo not given), the values for the growth inhibition in test [1] and in test [4] were 100% (active) and 98% (active), respectively. Also, the inhibition in test [2] was 15%; in test [3], 4%. For the same compound, the outcome in test [5], in test [6], in test [7] and in test [8] was inactive.

For the compound `Fc1ccc2nc(-c3cccc(-c4cccc(CN5CCN(c6cnccn6)CC5)c4)c3)[nH]c2c1`, the growth inhibition in test [1] was 35%; in test [4] it was 93% (active). For the same compound, the inhibition in test [2] was 17%; in test [3] it was -2%. For the same compound, the outcome in test [5], in test [6], in test [7] and in test [8] was inactive.

Consider `COc1ccccc1CCNc1nc(C)cc(N[C@@H](Cc2ccccc2)C(=O)NCCOc2ccccc2)n1`, for which the growth inhibition was 76% (active) in test [1] and 101% (active) in test [4]. For the same compound, the values for the inhibition in test [2] and in test [3] were 20% and 4%, respectively. The result in test [5], in test [6], in test [7] and in test [8] was inactive.

For `Cc1cc(=O)c(-c2ccc(OCc3ccc(OC(F)(F)F)cc3)cc2)c(C)[nH]1`, the growth inhibition is 92% (active) in test [1] and 97% (active) in test [4]. For the same compound, the inhibition in test [2] and in test [3] was 3% each time. The outcome in test [5], in test [6], in test [7] and in test [8] was inactive.

As to `Cc1cc(NCCC(=O)Nc2ccccc2)nc(NCCc2cccs2)n1`, the growth inhibition in test [1] is 20%; in test [4], 99% (active). The values for the inhibition in test [2] and in test [3] were 26% and 0%, respectively. Besides, the result in test [5], in test [6], in test [7] and in test [8] was inactive.

Take `CN(C)Cc1cccc2[nH]c(-c3csc(Cc4cc(Cl)ccc4OCc4ccccc4)n3)nc12`: the growth inhibition is 77% (active) in test [1] and 100% (active) in test [4]. Also, the inhibition was 14% in test [2] and -2% in test [3]. For the same compound, the result in test [5], in test [6], in test [7] and in test [8] was inactive.

As for `COc1cc(NCCCNCC2c3ccccc3Oc3ccccc32)nc2ccccc12`, the growth inhibition in test [1] was 66% (active); in test [4] it was 99% (active). Besides, the results for the inhibition in test [2] and in test [3] were 99% (active) and -9%, respectively. Moreover, the outcome in test [5], in test [6], in test [7] and in test [8] was inactive.

For `Fc1cc(CN2CCCC2)ccc1OCCCN1CCN(c2cccc(Cl)c2Cl)CC1`, the growth inhibition in test [1] was 15%; in test [4] it was 82% (active). The inhibition is 67% (active) in test [2] and -1% in test [3]. Moreover, the result in test [5], in test [6], in test [7] and in test [8] was inactive.

Take `CN(CCN)Cc1cccc(-c2ccc(-c3nc4ccc(C(F)(F)F)cc4[nH]3)s2)c1`: the figures for the growth inhibition in test [1] and in test [4] were 92% (active) and 100% (active), respectively. For the same compound, the inhibition in test [2] was 27%; in test [3], 5%. Moreover, the outcome in test [5], in test [6], in test [7] and in test [8] was inactive.

In the case of `CCOC(=O)N1CCN(CCCNc2c3ccccc3nc3ccccc23)CC1`, the growth inhibition in test [1] was 20%; in test [4], 90% (active). For the same compound, the inhibition in test [2] is 5%; in test [3], 2%. For the same compound, the result in test [5], in test [6], in test [7] and in test [8] was inactive.

With `CN(C)CC(O)C(c1ccccc1)c1cccc(Br)c1` (stereo not given), the growth inhibition was 9% in test [1] and 98% (active) in test [4]. Also, the inhibition in test [2] is 22%; in test [3] it was -8%. In addition, the result in test [5], in test [6], in test [7] and in test [8] was inactive.

Take `COc1ccc(C2CCC(NCCCCNC(=O)c3ccc(NC(=O)c4ccc(Cl)cc4)cc3)CC2)cc1` (stereo not given): the values for the growth inhibition in test [1] and in test [4] were 7% and 99% (active), respectively. In addition, the inhibition in test [2] is 23%; in test [3] it was -6%. In addition, the result in test [5], in test [6], in test [7] and in test [8] was inactive.

Turning to `CN(C)c1ccc(CN2CCC(CNC(=O)c3cc(-c4cccc(F)c4)cs3)C2)cc1` (stereo not given), the growth inhibition in test [1] was 13%; in test [4] it was 96% (active). Besides, the figures for the inhibition in test [2] and in test [3] were 48% and 0%, respectively. Besides, the result in test [5], in test [6], in test [7] and in test [8] was inactive.

`Nc1c(I)cc(C(=O)Nc2ccc3nc4c(c(N)c3c2)CCCC4)cc1I`: the growth inhibition is 99% (active) in test [1] and 100% (active) in test [4]. For the same compound, the inhibition in test [2] is 40%; in test [3], 2%. Besides, the result in test [5], in test [6], in test [7] and in test [8] was inactive.

For the compound `COc1ccccc1/C=C/C(=O)N(C)C1CCN(CCCCCNC(=O)/C=C/c2ccc(Cl)c(Cl)c2)C1` (stereo not given), the growth inhibition is 14% in test [1] and 94% (active) in test [4]. Besides, the inhibition is 10% in test [2] and -14% in test [3]. Besides, the outcome in test [5], in test [6], in test [7] and in test [8] was inactive.

As to `O=C(N[C@@H](Cc1ccccc1)C(=O)NC1CCCc2ccccc21)c1ccc(O)c(-c2cccc(C(F)(F)F)c2)c1` (stereo not given in full), the growth inhibition was 41% in test [1] and 91% (active) in test [4]. The inhibition was -2% in test [2] and -1% in test [3]. For the same compound, the result in test [5], in test [6], in test [7] and in test [8] was inactive.

For `CCCNCc1c(O)ccc2c(CNCCC)c(O)ccc12`, the growth inhibition was 9% in test [1] and 101% (active) in test [4]. The results for the inhibition in test [2] and in test [3] were 24% and -1%, respectively. In addition, the result in test [5], in test [6], in test [7] and in test [8] was inactive.

On to `c1ccc(Cn2nnnc2-c2cccc(Nc3ccnc4cc(-c5nccs5)ccc34)c2)cc1`, for which the results for the growth inhibition in test [1] and in test [4] were 46% and 87% (active), respectively. Further, the inhibition in test [2] is 51% (active); in test [3] it was -4%. The result in test [5], in test [6], in test [7] and in test [8] was inactive.

For the compound `Cc1cc(N)c2cc(NC(=O)c3cccc(C(=O)Nc4ccc5nc(C)cc(N)c5c4)c3)ccc2n1`, the growth inhibition in test [1] is 92% (active); in test [4], 94% (active). Further, the inhibition in test [2] is 9%; in test [3], 4%. In addition, the outcome in test [5], in test [6], in test [7] and in test [8] was inactive.

As to `Cc1nc(-c2cccc(Nc3nccc(NCC(O)c4ccc(C(F)(F)F)cc4)n3)c2)cs1` (stereo not given), the growth inhibition in test [1] is 99% (active); in test [4] it was 100% (active). Besides, the inhibition in test [2] was 33%; in test [3], 4%. Also, the result in test [5], in test [6], in test [7] and in test [8] was inactive.
